Bioassay records deposited in PubChem by National Center for Advancing Translational Sciences (NCATS).
Integrin act MD = qHTS for Activators of Integrin-Mediated Alleviation for Muscular Dystrophy | alpha7betagal myoblasts, beta-gal FDG fluorescence, 48 h | Potency, µM (series often up to 38.3 µM), for the others: at the highest dose activation, usual class: activators | 350,000 tested, 0.064% active | AID 624291, 2012; active means well fitted activation curve with a large enough effect; inconclusive means small, poorly fitted or top-dose-only effect; inactive means no such curve, though single readings can be large or run the other way;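 further: potency means the concentration at half of the fitted maximal effect; 100% = response of the positive control SU9516; nearly all actives have a fitted effect of over 60% in size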
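Alpha7betagal+/- myoblasts (passage 13) were plated 16-24 hr, then exposed to compounds (1:260 dilution of DMSO stock) for 48 hours at 37C. After MPER lysis, β-galactosidase reporter activity was read as FDG fluorescence (ex 480/em 540) after 30 minutes.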
Giardia killer = Small Molecules that selectively kill Giardia lamblia: qHTS | Giardia lamblia trophozoite viability | activity change, % at 7.66 µM, hits read low | 340,000 tested, 0.15% active | AID 540267, 2011; in the data active means activity change below about -80%; inconclusive means between about -30% and that limit;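 further: parasites exposed to compound for two days anaerobically before the ATP read; on the % scale 0 is the no-effect control and ±100 the full control effect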
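Trophozoites 100 cells/well + cpd; 48 hrs, 37 deg C, anaerobic. ATPLite 1-Step added, 15-30 min RT, luminescence read (ATP-based viability).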
uPA surface inh = qHTS for Inhibitors of Cell Surface uPA Generation. cell surface uPA generation assay, qHTS. Potency, µM (series often up to 38.3 µM), inactives show at the top dose activity change, negative = inhibition, actives largely listed as inhibitors. 330,000 tested, 0.31% active. AID 540303, 2011; active means well fitted inhibition curve with a large enough effect; inconclusive means small, poorly fitted or top-dose-only effect; inactive means no such curve, though single readings can be large or run the other way; tested in mouse RAW 264.7 cells; further: potency means the concentration at half of the fitted maximal effect; on the % scale 0 is the no-effect control and ±100 the full control effect; nearly all actives have a fitted effect of over 55% in size
Rango dissoc inh = qHTS Assay for Inhibitors of RanGTP induced Rango (Ran-regulated importin-beta cargo) - Importin beta complex dissociation; Snurportin-1 (Homo sapiens) + GTP-binding nuclear protein Ran (Homo sapiens) + Importin …; Biochemical FRET Rango-importin beta, RanGTP-induced dissociation; Potency, µM (series often up to 46.1 µM), without a hit: at the highest dose activity change, negative = inhibition; 340,000 tested, 0.071% active; further: potency means the concentration at half of the fitted maximal effect; % of control where 0% means no effect; nearly all actives have a fitted effect of over 45% in size
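FRET read at 45 min, room temperature: inhibitors block the CFP/YFP signal rise when RanGTP (0.6 uM Ran, 2 mM GTP, 0.2 uM RCC1) frees Rango (0.1 uM) from importin beta (0.25 uM). Pre-read after 5 min compound exposure flags interference.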
Rango complex inh = qHTS Assay for Inhibitors of Rango (Ran-regulated importin-beta cargo) - Importin beta complex formation; Rango CFP/YFP FRET sensor + importin beta, 45 min; Potency, µM (doses to about 92.2 µM), without a hit: at the top dose inhibition of complex formation; 340,000 tested, 0.031% active; AID 540263, 2011;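 further: potency means the concentration at half of the fitted maximal effect; 0% = DMSO wells and 100% = buffer wells lacking importin beta; nearly all actives have a fitted effect of over 15% in size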
Target sequence (Q14974 whole entry, looked up): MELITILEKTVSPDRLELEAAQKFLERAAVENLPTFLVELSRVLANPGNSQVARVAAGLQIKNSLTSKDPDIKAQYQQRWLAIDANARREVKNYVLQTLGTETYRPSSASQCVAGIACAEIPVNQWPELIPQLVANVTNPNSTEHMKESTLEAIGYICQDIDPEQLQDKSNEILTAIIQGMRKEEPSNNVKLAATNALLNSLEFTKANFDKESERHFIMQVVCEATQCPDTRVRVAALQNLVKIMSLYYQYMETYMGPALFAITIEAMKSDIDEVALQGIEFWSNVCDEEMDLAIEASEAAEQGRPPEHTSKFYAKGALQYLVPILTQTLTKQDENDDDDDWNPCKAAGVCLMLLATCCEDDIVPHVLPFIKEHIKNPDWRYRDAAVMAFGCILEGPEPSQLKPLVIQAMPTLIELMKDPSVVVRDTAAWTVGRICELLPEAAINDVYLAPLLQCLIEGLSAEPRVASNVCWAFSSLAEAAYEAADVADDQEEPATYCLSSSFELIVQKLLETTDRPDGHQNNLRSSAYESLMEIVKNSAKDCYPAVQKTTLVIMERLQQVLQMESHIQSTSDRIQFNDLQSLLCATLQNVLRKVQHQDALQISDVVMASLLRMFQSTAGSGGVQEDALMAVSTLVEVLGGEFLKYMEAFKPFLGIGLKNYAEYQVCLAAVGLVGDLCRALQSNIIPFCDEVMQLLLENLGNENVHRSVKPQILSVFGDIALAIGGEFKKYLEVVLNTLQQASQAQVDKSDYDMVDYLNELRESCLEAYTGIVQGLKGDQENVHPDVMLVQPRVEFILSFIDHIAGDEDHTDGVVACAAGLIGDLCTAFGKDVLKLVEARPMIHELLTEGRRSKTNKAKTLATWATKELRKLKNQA
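Inhibition scored from the CFP 486 nm/YFP 530 nm FRET ratio 45 min after adding 0.125 microM importin beta to 50 nM Rango biosensor preincubated 5 min with compound (room temperature, PBS with DTT, Tween-20, BSA). No-importin wells as positive control.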
* marks the source's active call; other numbers are inactive results; ? = inconclusive; / = not tested or not shown; [ ] = another dose, or the depositor's remark. An excerpt weighted towards active compounds, which were near 0.59% of everything screened. Unless noted, the call rests on the fitted dose curve.

SMILES	Integrin act MD	Giardia killer	uPA surface inh	Rango dissoc inh	Rango complex inh
O=C(NCc1ccccc1Cl)c1ccc(CSc2nc3ccncc3[nH]2)cc1	5%	-12	0%	-14%	-1%
Cc1ccc(C)c(CNc2ccc(S(=O)(=O)N3CCCCC3)cc2)c1	-37%	13	2.5µM*	-8%	-2%
O=S(=O)(CC(CN1CCCCC1)N1CCCCC1)c1ccccc1 (configuration not stated)	-5%	6	8.9µM*	-1%	-1%
CCOC(=O)CC(=O)CSc1nc2c(c(-c3cccs3)c1C#N)CCC2	4%	-25	11%	21µM*	?
O=C(NN1C(=O)c2ccccc2NC1c1ccc([N+](=O)[O-])o1)c1ccccc1 (configuration not stated)	-48%	-85*	-11%	-11%	-4%
O=C(CN1C(=O)NC2(CCCC2)C1=O)OCC(=O)c1cccc(Cl)c1	?	-6	-1%	-3%	-2%
CCOC(=O)c1c(C)[nH]c(C)c1S(=O)(=O)N1CCN(c2ccc(F)cc2)CC1	23%	-27	7%	?	2%
COc1ccccc1NC(=O)CNC(c1ccccc1)c1ccccc1	36%	12	0%	-7%	0%
CC1=CC(=O)C=C(C)C1=NOS(=O)(=O)c1ccccc1	-44%	13	-11%	1%	-1%
Cc1cc(C)nc(NC(=O)c2ccc(Cl)cc2Cl)n1	10µM*	1	5%	-3%	6%
COc1ccc2nc(C)cc(N/N=C/c3cccc(OC)c3O)c2c1	-52%	-83*	7%	?	?
O=C(CSc1nncn1-c1ccccc1)Nc1ccccc1	-16%	-5	-1%	-7%	-4%
Oc1cccc(-c2nc3ccccc3s2)c1	2%	-25	-7%	-7%	8%
Clc1ccccc1CSc1nc2ccncc2[nH]1	4%	?	4µM*	-5%	1%
CCCC(=O)Nc1ccccc1NC(=O)c1ccc(OC)cc1	-4%	12	0%	-21%	-4%
COC(=O)c1ccc(Cn2cc(C(F)(F)F)ccc2=O)cc1	-3%	3	3%	4%	-1%
Cn1nnnc1Sc1ncnc2scc(-c3cccc(Br)c3)c12	/	?	8.9µM*	5%	-1%
O=C(Nc1ccccc1O)c1ccc(NC(=O)C2CC2)cc1	3%	4	-6%	1%	-2%
c1ccc(CN2CCCC3(CCCN(Cc4nc(COc5ccccc5)no4)C3)C2)cc1 (configuration not stated)	-13%	14	10%	1%	-4%
O=S(=O)(c1ccc(Cl)cc1)N1CCOCC1	/	3	/	/	/
Cc1cc(Nc2ccccc2Cl)nc(-c2ccccc2O)n1	?	-19	-5%	-3%	3%
CCC(=O)N1CCN(c2ccc(NC(=O)c3ccc([N+](=O)[O-])o3)cc2)CC1	-73%	?	-15%	1%	3%
CCN(CC)CCOC(=O)c1ccc(N/C=C(/C#N)c2nc(-c3ccc(OC)cc3)cs2)cc1	-40%	-8	1%	18%	?
O=C(OCc1ccccc1F)c1cc(S(=O)(=O)N2CCCCC2)ccc1N1CCOCC1	-48%	/	/	/	/
COc1ccc(C(=O)Nc2ccc3[nH]ccc3c2)cc1	-6%	-89*	-11%	2%	-1%
CC(=O)Nc1ccc(N(C(=O)c2cnccn2)C(C(=O)NC2CCCCC2)c2ccc(F)cc2)cc1 (configuration not stated)	11µM*	-17	0%	46%	4%
Cc1cc(C)n2nc(N)nc2n1	6%	-13	5%	-13%	3%
Cc1ccc(-c2cc(-c3ccccc3)no2)c(O)c1	14%	?	-10%	-10%	0%
O=C(CCSc1nc(-c2ccco2)cc(C(F)(F)F)n1)NCC1CCCO1 (configuration not stated)	-14%	11	4%	26µM*	?
